The values below come from ChEMBL document CHEMBL1961873, “Compounds: GSK PKIS; Assays: Nanosyn kinase panel” (2012).

As usually defined, the inhibition is the change of the read-out against control, counted positive when it falls.
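Note: values are mean inhibition of TNK2, from the GSK PKIS screening dataset.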

Activated CDC42 kinase 1 (Homo sapiens), sequence (Q07912 whole entry, looked up): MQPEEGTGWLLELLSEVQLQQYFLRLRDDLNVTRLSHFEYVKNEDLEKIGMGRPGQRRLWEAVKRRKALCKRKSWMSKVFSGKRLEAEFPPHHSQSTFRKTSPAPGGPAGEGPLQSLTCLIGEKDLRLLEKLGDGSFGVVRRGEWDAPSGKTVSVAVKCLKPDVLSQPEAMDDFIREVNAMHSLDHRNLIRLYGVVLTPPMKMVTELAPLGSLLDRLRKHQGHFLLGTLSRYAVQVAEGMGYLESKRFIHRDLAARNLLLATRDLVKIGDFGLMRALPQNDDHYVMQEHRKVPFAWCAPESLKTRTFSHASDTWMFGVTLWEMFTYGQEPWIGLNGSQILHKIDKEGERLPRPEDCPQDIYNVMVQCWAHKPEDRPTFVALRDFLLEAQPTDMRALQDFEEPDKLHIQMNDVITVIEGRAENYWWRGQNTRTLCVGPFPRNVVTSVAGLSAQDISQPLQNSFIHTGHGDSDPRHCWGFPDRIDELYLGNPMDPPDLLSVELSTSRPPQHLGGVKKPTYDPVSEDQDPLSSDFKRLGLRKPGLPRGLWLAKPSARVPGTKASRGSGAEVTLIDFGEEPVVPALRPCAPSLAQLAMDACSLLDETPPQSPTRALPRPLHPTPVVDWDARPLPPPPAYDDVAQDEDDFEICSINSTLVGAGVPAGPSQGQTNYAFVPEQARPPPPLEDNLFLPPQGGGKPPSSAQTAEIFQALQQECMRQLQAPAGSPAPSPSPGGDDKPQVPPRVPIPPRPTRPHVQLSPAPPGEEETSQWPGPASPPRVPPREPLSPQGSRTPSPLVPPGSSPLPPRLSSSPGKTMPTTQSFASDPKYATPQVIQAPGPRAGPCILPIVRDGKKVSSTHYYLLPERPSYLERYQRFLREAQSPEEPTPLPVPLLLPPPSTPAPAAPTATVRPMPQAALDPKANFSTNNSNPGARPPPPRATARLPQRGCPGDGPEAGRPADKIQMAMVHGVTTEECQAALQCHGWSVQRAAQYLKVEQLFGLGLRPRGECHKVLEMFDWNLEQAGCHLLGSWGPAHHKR

This test has as its target Activated CDC42 kinase 1 (Homo sapiens) (UniProt Q07912). Conditions: at 0.1 µM.
As to `COc1cccc(-n2cnc3c(N/N=C/c4ccncc4)ncnc32)c1`, the inhibition stood at 0.06%.
Next, `Fc1ccc(-c2ncn(C3CCNCC3)c2-c2ccnc(Oc3ccc(F)c(F)c3)n2)cc1`: -0.47%; `Cc1ccc(C(=O)NC2CCC2)cc1-c1ccc(C(=O)NCC2CC2)cc1`: 1.04%.
With `C[C@@H](Oc1cc(-n2cnc3ccc(OC4CCN(C)CC4)cc32)sc1C(N)=O)c1ccccc1Cl`, the inhibition was -0.17%.
`CCS(=O)(=O)c1ccc(OC)c(Nc2ncc(-c3ccccc3Cl)o2)c1`: the inhibition worked out at 1.07%.
Consider `CCC(=O)Nc1ccc(C)c(-c2ccc(C(=O)NCC3CC3)cc2)c1`, for which the inhibition is 0.66%.
As to `O=C(Nc1n[nH]c2cc(-c3cc(F)ccc3F)ccc12)C1CC1`, the inhibition was -0.01%.
For the compound `O=C1NC(=O)C(c2cccc(Cl)c2)=C1Nc1ccc(Cl)c(C(=O)O)c1`, the inhibition was determined as 0.78%.
For `CS(=O)(=O)CCNCc1ccc(-c2ccc3ncnc(Nc4ccc(OCc5ccccc5)c(Br)c4)c3c2)o1`, the inhibition is -0.17%.
Consider `COc1ccc2ncn(-c3cc(O[C@H](C)c4ccccc4Cl)c(C(N)=O)s3)c2c1`, for which the inhibition is 0.31%.
Next, `Cc1ccc(C(=O)NC(C)C)cc1-c1ccc(C(=O)NCC2CC2)cc1`: -0.81%; `O=C(Nc1ccc(Oc2ccc3[nH]c(NC(=O)c4ccccc4)nc3c2)cc1)Nc1cc(C(F)(F)F)ccc1F`: 0.59%.
`C[C@@H](Oc1cc(-n2cnc3ccc(OCC4CCN(C)CC4)cc32)sc1C(N)=O)c1ccccc1Cl`: the inhibition came out at 3.05%.
In the case of `COc1ccc2cc(-c3c(-c4ccncc4)nc(-c4ccc([S+](C)[O-])cc4C)n3C)ccc2c1` (centres undefined), the inhibition is -0.21%.
Take `CCc1ccc(Oc2nccc(-c3c(-c4ccc(F)cc4)ncn3C3CCNCC3)n2)cc1`: the inhibition was determined as 1.41%.
For the compound `O=C(NCC1CC1)c1ccc(-c2cccc(C(=O)NC3CC3)c2)cc1`, the inhibition is 0.86%.
Next, `CS(=O)(=O)CCNCc1cc(-c2cc3c(Nc4ccc(OCc5cccc(F)c5)c(Cl)c4)ncnc3s2)cs1`: 1.66%; `Fc1ccc(-c2ncn(C3CCNCC3)c2-c2ccnc(Oc3ccc4c(c3)OCO4)n2)cc1`: 1.16%.
Next, `NS(=O)(=O)c1ccc(N/N=C2\C(=O)Nc3ccc(C(=O)NCCCn4ccnc4)cc32)cc1`: 0.41%.
`NC(=O)Cc1ccccc1Oc1nccc(-c2c(-c3ccc(F)cc3)ncn2C2CCNCC2)n1`: the inhibition amounted to 1.43%.
As to `COc1cccc(/C=N/Nc2ncnc3c2cnn3-c2cccc(OC)c2)c1`, the inhibition turned out to be 1.06%.
Next, `COc1ccc(-c2ccc3c(NC(=O)C4CC4)n[nH]c3n2)cc1`: 0.32%; `Fc1ccc(-c2ncn(CCCN3CCOCC3)c2-c2ccncc2)cc1`: -0.82%; `Fc1ccc(-c2c(-c3ccncc3)nc3n2CCS3)cc1`: 0.57%.
Next, `CN(C)c1ccc2c(c1)/C(=C/Nc1ccc(S(N)(=O)=O)cc1)C(=O)N2`: 0.14%.
For `c1ccc(-c2n[nH]cc2-c2ccnc(-c3ccc(OCCN4CCOCC4)cc3)c2)nc1`, the inhibition turned out to be 5.48%.
Next, `COC(=O)Nc1nc2ccc(Sc3ccc(NC(=O)Nc4cc(C(F)(F)F)ccc4F)cc3)cc2[nH]1`: 0.06%; `COc1cc(Nc2ncc(-c3ccccc3)o2)cc(OC)c1OC`: 0%; `Fc1ccc(-c2nc3n(c2-c2ccncc2)CCS3)cc1`: 0.78%.
Next, `C#Cc1cccc(Nc2ncnc3ccc(OCCCCNCCS(C)(=O)=O)cc23)c1`: 2.03%; `COc1ccc(C2=C(N3CCc4ccccc43)C(=O)NC2=O)cc1`: 1.51%.
Regarding `COc1cc(N2CCN(C(C)C)CC2)ccc1Nc1nc(Nc2ccc(F)cc2C(=O)NC[C@@H](O)CO)c2cc[nH]c2n1`, the inhibition amounted to 3.26%.
`Fc1ccc(-c2ncn(C3CCNCC3)c2-c2ccnc(Oc3ccc(Oc4ccccc4)cc3)n2)cc1`: the inhibition was 0.73%.
Take `CCc1cccc(CC)c1/C=C/c1cncc(C(=O)NC)c1`: the inhibition stood at 1.3%.
